Several values for one entry are separate records, joined by “and”; a condition that tells them apart may be missing. Equal values may be shown once.
biological target: Neurogenic locus notch homolog protein 3 (Homo sapiens) (UniProt Q9UM47); experiment: NOTCH3 binders on small-molecule microarray, primary screen, biochemical, 635/667 nm fluorescence (AID 1096); settings: NOTCH3 binding, 635 nm fluorescence, higher = more signal
Sequence (Q9UM47 whole entry, looked up): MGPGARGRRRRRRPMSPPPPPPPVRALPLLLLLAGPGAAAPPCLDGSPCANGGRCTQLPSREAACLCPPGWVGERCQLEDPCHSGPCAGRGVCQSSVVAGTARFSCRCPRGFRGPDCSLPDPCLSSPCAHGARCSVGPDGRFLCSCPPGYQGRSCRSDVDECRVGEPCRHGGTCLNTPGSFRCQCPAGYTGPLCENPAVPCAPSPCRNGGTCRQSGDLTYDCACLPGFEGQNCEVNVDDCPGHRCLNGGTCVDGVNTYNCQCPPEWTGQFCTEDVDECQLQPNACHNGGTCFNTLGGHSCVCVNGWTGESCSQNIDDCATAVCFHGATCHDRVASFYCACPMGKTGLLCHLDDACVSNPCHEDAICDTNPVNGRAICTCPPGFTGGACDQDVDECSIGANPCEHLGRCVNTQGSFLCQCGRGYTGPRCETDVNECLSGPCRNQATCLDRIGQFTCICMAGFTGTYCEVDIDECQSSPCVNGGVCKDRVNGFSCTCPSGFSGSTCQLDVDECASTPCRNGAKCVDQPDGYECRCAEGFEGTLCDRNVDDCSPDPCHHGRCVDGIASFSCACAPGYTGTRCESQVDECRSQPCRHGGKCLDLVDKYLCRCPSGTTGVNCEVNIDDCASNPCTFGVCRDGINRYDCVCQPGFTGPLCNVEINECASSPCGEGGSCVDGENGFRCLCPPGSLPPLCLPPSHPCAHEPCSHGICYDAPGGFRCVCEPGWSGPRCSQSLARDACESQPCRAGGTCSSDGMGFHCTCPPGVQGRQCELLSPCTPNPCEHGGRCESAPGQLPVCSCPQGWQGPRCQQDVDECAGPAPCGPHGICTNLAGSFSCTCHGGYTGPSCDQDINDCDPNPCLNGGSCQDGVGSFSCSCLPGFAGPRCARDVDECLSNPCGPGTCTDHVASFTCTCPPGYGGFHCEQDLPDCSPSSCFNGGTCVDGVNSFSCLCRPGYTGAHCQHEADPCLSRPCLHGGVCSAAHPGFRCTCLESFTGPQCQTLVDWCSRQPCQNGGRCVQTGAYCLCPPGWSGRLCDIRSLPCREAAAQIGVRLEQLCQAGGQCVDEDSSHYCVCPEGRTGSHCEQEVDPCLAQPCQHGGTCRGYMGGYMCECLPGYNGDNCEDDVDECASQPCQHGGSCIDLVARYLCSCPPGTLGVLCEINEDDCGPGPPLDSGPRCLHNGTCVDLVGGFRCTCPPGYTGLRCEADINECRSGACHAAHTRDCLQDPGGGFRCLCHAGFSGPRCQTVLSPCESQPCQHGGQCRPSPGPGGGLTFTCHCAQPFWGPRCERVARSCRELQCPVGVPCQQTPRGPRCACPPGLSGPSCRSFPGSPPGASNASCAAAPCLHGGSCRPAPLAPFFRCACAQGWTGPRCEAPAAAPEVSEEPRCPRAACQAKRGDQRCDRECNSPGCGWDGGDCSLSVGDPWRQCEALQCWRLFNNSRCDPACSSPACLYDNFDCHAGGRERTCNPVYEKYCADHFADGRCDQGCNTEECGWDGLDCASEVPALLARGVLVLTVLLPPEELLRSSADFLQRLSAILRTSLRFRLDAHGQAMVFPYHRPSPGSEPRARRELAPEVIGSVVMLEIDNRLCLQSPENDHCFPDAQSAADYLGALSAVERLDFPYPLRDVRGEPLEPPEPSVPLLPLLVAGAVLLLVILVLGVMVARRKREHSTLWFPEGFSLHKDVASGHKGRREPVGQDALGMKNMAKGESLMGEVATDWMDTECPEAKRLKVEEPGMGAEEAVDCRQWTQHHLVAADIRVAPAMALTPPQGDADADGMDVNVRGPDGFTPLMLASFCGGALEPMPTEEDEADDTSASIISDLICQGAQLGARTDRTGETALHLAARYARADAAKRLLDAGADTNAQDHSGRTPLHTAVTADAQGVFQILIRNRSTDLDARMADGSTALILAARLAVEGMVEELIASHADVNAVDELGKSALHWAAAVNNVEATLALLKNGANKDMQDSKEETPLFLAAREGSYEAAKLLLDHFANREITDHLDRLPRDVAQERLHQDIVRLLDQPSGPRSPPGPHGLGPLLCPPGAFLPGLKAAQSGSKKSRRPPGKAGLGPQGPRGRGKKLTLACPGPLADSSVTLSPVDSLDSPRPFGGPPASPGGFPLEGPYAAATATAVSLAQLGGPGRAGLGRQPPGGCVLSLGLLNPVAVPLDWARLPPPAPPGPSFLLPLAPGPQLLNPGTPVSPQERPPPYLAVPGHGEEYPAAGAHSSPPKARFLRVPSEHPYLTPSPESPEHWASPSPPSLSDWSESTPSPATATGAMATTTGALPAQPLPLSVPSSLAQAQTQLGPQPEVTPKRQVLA

SMILES	composite z-score
C=CCN(CCCC)C(=O)C1N(c2ccc(CCO)cc2)C(=O)C2C(C(=O)O)C3C=CC21O3 (configuration not stated)	-1.38 and -1.27
COC(=O)C1=C(C)N(Cc2ccccc2)C2=C3C(=O)N(c4ccccc4)C(=O)[C@@H]3[C@@](O)(C(=O)OC)C(=O)N2[C@@H]1c1ccccc1	0.54 and 1.04
CCC[C@@H]1C[C@@]1(CCC)[C@@H](NC(=O)c1ccc(-c2ccccc2)cc1)c1cccc(Cl)c1	-0.585 and 0.419
C=CCN(C(=O)C(c1cccs1)N(C(=O)/C=C\C(=O)O)c1ccc(CCO)cc1)C(C)(C)C (configuration not stated)	-0.583 and -1.21
C=CCN(Cc1ccccc1)C(=O)C1N(CCCCCCO)C(=O)C2C(C(=O)O)C3C=CC21O3 (configuration not stated)	-1.59 and -0.439
COc1ccc(COC(=O)NN=C2C[C@@H](O)[C@@H](O)[C@@H]3[C@@H]4C(=O)N(C(C)(C)C)C(=O)[C@@H]4CC[C@H]23)cc1	0.469
O=C1NC(=O)C2C1C=CC(C(O)c1ccc([N+](=O)[O-])cc1)N2Nc1ccc(Cl)cc1Cl (configuration not stated)	0.843 and 0.588
COC(=O)C1=C(C)N(Cc2ccccc2)C2=C3C(=O)CCC[C@@H]3[C@@](O)(C(=O)OC)C(=O)N2[C@@H]1c1ccccc1	0.602 and -0.239
C[N+](C)(C)CCCCNC(=O)[C@H]1C[C@H]2C(=O)N[C@@H](CCCC[N+](C)(C)C)C(=O)N2[C@H]1c1cccc(OCCO)c1	0.914 and 1.1
C=CCN(CCCCC)C(=O)C1N(c2ccc(CCO)cc2)C(=O)C2C(C(=O)O)C3C=CC21O3 (configuration not stated)	-0.636 and -0.651
CC(C)C(=O)N[C@@H]1CCCN1C(=O)C=Cc1ccccc1	0.786
C[C@@H](ON=C1[C@H]2CCn3c(=O)n(-c4ccccc4)c(=O)n3[C@H]2[C@H](O)[C@@H]2O[C@H]12)c1cn([C@H](CO)Cc2ccccc2)nn1	0.668
